According to PubChem BioAssay AID588832 (Broad Institute, 2011):
In all, about 8,000 compounds went through this assay and fewer than 10 were called active. No rule for the calls is given here. Not all results are given here.

These compounds were tested on hedgehog, isoform A (Drosophila melanogaster) (assay: Drosophila hedgehog isoform A inhibitors, primary screen, biochemical, plate reader, single concentration (AID 588832;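 also: 0% = neutral control wells and 100% = positive control wells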)). Conditions: Biochemical plate reader assay, at 30.3 µM, active compounds read high.

inhibition, active:
Cc1ccc(S(=O)(=O)Nc2ccc(O)c3ncccc23)cc1 64.4%
COc1ccc(S(=O)(=O)NCc2ccc3c(c2)cc(C)n3C)cc1 62.3%
Cc1cc2ccccc2n1CCNC(=O)C(C)(C)C 57.3%
O=C1C=C(O)c2c(O)cc(O)c(O)c2C1=O 93.1%
O=C1C=CC2=C3c4cc(O)c(O)cc4CC3(O)COC2=C1O (stereo unspecified) 70.4%

inhibition, inactive:
COC(=O)C(N)CCCCN (stereo unspecified) 3.45%
CC(NC(=O)c1ccc(NC2=NC3CS(=O)(=O)CC3S2)cc1)c1ccccc1 (stereo unspecified) 5.06%
Cn1c(=O)c2c(SC3CCCC3)nc(C3CC3)nc2n(C)c1=O 9.74%
Cc1ccc(CNC(=O)[C@@H](NC(=O)C2CCN(C(=O)[C@@H]3CCCN3)CC2)C(C)C)cc1 8.17%
CCOc1ccc(NC(=O)c2cccc(NC3=NC4CS(=O)(=O)CC4S3)c2)cc1 (stereo unspecified) 5.12%
Cc1csc2ncc(C(=O)NC(C)c3ccccc3)c(=O)n12 (stereo unspecified) 7.24%
O=C(Cc1cc(=O)[nH]c(=O)[nH]1)NCCN1CCOCC1 9.62%
CN(C)C(=O)c1nnc(Cc2ccc(Cl)cc2)o1 12.9%
Cc1c(S(=O)(=O)Nc2cc(Cl)ccc2Cl)c(=O)n(C)c(=O)n1C 5.23%
CC1(C)Cc2c(C#N)c(NC3CCCCC3)nc(-c3ccco3)c2CO1 3.64%
CC(=O)O[C@H]1C(=O)[C@@]2(C)C([C@H](OC(=O)c3ccccc3)[C@]3(O)C[C@H](OC(=O)[C@H](O)[C@@H](NC(=O)c4ccccc4)c4ccccc4)C(C)=C1C3(C)C)[C@]1(OC(C)=O)CO[C@@H]1C[C@H]2O (stereo partly specified) 5.12%
C=CCn1cc(C(=O)NCCCOC)c(=O)c2cc(S(=O)(=O)N3CCC(C)CC3)ccc21 25%
COc1ccc(Cc2nc(-c3ccc(Br)o3)no2)cc1OC 33.3%
CCOc1ccc(C(=O)c2cnc3ccccc3c2N2CCN(CC)CC2)cc1 20%
CCOC(=O)N1CCN(C(=O)c2ccc3c(c2)N(Cc2ccc(F)cc2)CCS3)CC1 3.51%
Cc1cc2c(cc1S(=O)(=O)N1CCCCC1)OCC(=O)N2 10.9%
CCOC(=O)c1ccc(NC(=O)COc2cc(=O)n(CC)c3ccccc23)cc1 4.17%
CCc1ccccc1NC(=O)c1cc(S(=O)(=O)N2CCc3ccccc32)cn1C 5.06%
Cc1cc(Nc2cccc(F)c2)n2nc(C)nc2n1 -2.57%
Cc1cc(Cl)cc2sc(NC(=O)c3ccco3)nc12 3.57%
CCCc1cc(=O)oc2cc(OC(C)C(=O)NCC3CCC(C(=O)O)CC3)c(Cl)cc12 (stereo unspecified) 7.18%
NC(=O)c1c(NC(=O)c2c(F)cccc2F)sc2c1CCN(Cc1ccccc1)C2 0%
COc1ccc(Cl)cc1N1C(=O)C2CCCN2C1c1ccc(F)c(F)c1 (stereo unspecified) 14.9%
COc1c2c(c(C)c3c1C(=O)OC3)O[C@@]1(C)CC[C@@]3(O)C(C)(C)OC(=O)CC[C@]3(C)[C@H]1C2 -1.82%
Cn1cc(S(=O)(=O)N2CCc3ccccc32)cc1C(=O)NC1CCCCC1 10.2%
Clc1ccccc1C1CC(c2ccccc2)Nc2ncnn21 (stereo unspecified) 8.33%
CC(=O)Nc1cccc(NS(=O)(=O)c2cn(C)c(=O)n(C)c2=O)c1 3.85%
CCOc1ccc(C2C(C(=O)Nc3ccc(F)cc3)=C(C)Nc3nc(CCCO)nn32)cc1 (stereo unspecified) 10%
O=C(Cn1cc2c(n1)CCCC2)NCCCN1CCN(Cc2ccccc2)CC1 4.17%
CCOc1ccc(NC(=O)CSc2nc3ccccc3nc2N2CCOCC2)cc1 7.08%
CCn1c(C(=O)N2CCC(C(=O)NCc3ccc4c(c3)OCO4)CC2)cc2sccc21 8.81%
Cc1ccc(S(=O)(=O)NCc2ccc3[nH]c(C)cc3c2)cc1 3.57%
Cc1oc(-c2ccc(Cl)cc2)nc1CS(=O)CC(=O)NCc1cccs1 (stereo unspecified) 5.23%
Cc1ccc(C)c(N2CCN(C(=O)c3cc(S(=O)(=O)N4CCOCC4)cn3C)CC2)c1 8.45%
CC(=O)c1ccc(NC(=O)C2CCCN2S(=O)(=O)c2ccc(C)cc2)cc1 (stereo unspecified) 15.4%
COc1ccc2c(c1OC)C(=O)N1C2SC[C@H]1C(=O)NC1CCCCC1 (stereo partly specified) 4.89%
CCOC(=O)N1CCC(N2Cc3cccc(C(=O)N4CCN(C5CCCCC5)CC4)c3C2=O)CC1 5.77%
COc1ccc(-n2c(Cc3cccn3C)nnc2SCC(=O)Nc2ccccc2OC)cc1 5%
CCOc1ccc(-n2c(SCC(=O)N3CCc4ccccc43)nnc2-c2c[nH]c3ccccc23)cc1 13.3%
Cc1nc2sc(C(c3ccccc3)N3CCN(C)CC3)c(O)n2n1 (stereo unspecified) 14.5%
CC(C)OC(=O)c1nnc(Cc2ccc(Cl)cc2)o1 20%
O=C(Nc1ccc(F)cc1F)C1CCN(c2ncnc3c2sc2cccc(F)c23)CC1 7.02%
COc1cccc(CNC(=O)COc2cc3c(c4oc(=O)cc(C)c24)CCC(C)(C)O3)c1 -8.44%
CC1Cc2nc(SCC(=O)N3CCCc4ccccc43)n(C)c(=O)c2S1 (stereo unspecified) 0%
O=C(CCC(=O)N1CCOc2ccccc21)N1CCOCC1 9.62%
COc1ccc(C(=O)NCc2ccc3c(c2)cc(C)n3C)cc1 5.23%
COc1ccccc1C(=O)OCn1nnc2ccccc2c1=O -5%
COC(=O)CN1C(=O)COc2ccc(Cl)cc21 16.7%
CCC1=Nc2cc(C(=O)O)ccc2Sc2ccccc21 1.79%
Cc1cccc(-n2c(CNC(=O)c3ccccc3)nnc2SCC(=O)Nc2nccs2)c1 12.5%
O=C(COc1ccc2c(-c3ccccc3)cc(=O)oc2c1)N1C[C@H]2C[C@@H](C1)c1cccc(=O)n1C2 1.72%
C/C=C(/C)C(=O)OC1c2c(ccc3ccc(=O)oc23)OC(C)(C)C1OC(=O)/C(C)=C\C (stereo unspecified) 5.23%
Cn1cccc1Cc1nnc(SCC(=O)Nc2ccccc2F)n1-c1ccc(F)cc1 8.33%
C=C1CCCC2OC(CC3=CC4/C(C)=C/CC(C)CC(/C=C(\C)C(O)C5CC(O)C(O)C(CCC(O)/C=C/C(C)=C/CCC6=NCCC(C3)C64C)O5)OC(=O)CC3OC(C(O)C1)C(O)C3O)CC(O)C2O (stereo unspecified) 5.17%
Cc1cc2cc(CNC(=O)c3ccc(S(=O)(=O)N4CCCCC4)cc3)ccc2[nH]1 5.36%
COc1cc(OC)cc(C(=O)OCn2nnc3ccccc3c2=O)c1 0%
CSC1=NCCN1C(=O)c1ccc(S(=O)(=O)N2CCCC2)cc1 -1.85%
COc1cc2c(cc1OC)CN(C(=O)c1ccc3[nH]c(C)c(C)c3c1)CC2 8.74%
COc1ccc(-c2cc(=O)oc3c(C)c(OC(C)C(=O)NCc4ccccn4)ccc23)cc1 (stereo unspecified) 4.89%
COc1cccc(C2c3[nH]c4ccccc4c3C[C@H]3C(=O)N(c4ccccc4C(=O)N4CCCC4C(=O)O)C(=O)N23)c1 (stereo partly specified) -3.51%
C[C@@H]1Cc2c(O)c(O)cc(O)c2C(=O)O1 4.89%
CCOc1ccc(-c2nc(CS(=O)(=O)CC(=O)NCc3ccc(F)cc3)c(C)o2)cc1 3.57%
Cn1c(=O)c2c(SCc3ccccn3)nc(CC(C)(C)C)nc2n(C)c1=O 4.58%
COC(=O)c1ccccc1NC(=O)C1CCCN(c2nnc(-n3cccc3)s2)C1 (stereo unspecified) 0.909%
Cn1c(=O)cc(N2CCc3ccccc32)[nH]c1=O 1.79%
COc1ccc(CN2CCN(C(=O)Cn3ncn4cccc4c3=O)CC2)c(OC)c1OC 2.17%
Cc1cnc(NC(=O)CSc2nnc(COc3c(C)cccc3C)o2)s1 10%
COc1ccc(-c2nc(CS(=O)CC(=O)NCCC3=CCCCC3)c(C)o2)cc1 (stereo unspecified) 7.69%
COc1ccc(-c2nc(C(=O)NCCCN3CCOCC3)cc3c2[nH]c2ccccc23)cc1OC 1.72%
C=CC[C@]12C[C@@H](OC)C(=O)C=C1O[C@@H](c1ccc(OC)c(OC)c1)[C@H]2C 8.62%
O=C(COc1ccc2c(c1)oc(=O)c1ccccc12)N[C@@H](Cc1ccccc1)C(=O)O 0%
Cc1cc(C)n2nc(S(=O)(=O)N(C)c3ccccc3)nc2n1 6.52%
CCOC(=O)N1CCc2c(sc(NC(=O)c3ccc(S(=O)(=O)N4CCCC4)cc3)c2C#N)C1 0%
O=C(O)c1cccc(N2C(=O)C3CC=C(Cl)CC3C2=O)c1 (stereo unspecified) 14.9%
COc1ccc(N2CCN(C(=O)c3ccc(CS(=O)(=O)c4ccccc4C)o3)CC2)cc1 7.34%
COCCn1c(SCC(=O)N2CCCc3ccccc32)nc2c(c1=O)SC(C)C2 (stereo unspecified) 5.36%
O=C(Cn1ncc2c1-c1ccccc1OC2)Nc1ccc(S(=O)(=O)N2CCCCC2)cc1 6.96%
Cc1cc(NC(=O)c2noc3c2CCc2ccccc2-3)n(-c2ccccc2)n1 3.64%
CC(CCc1ccccc1)NC(=O)C1CCN(C(=O)c2sccc2-n2cccc2)CC1 (stereo unspecified) 3.57%
O=C(c1cnn(-c2ccccc2)c1-n1cccc1)N1CCN(C2CCCCC2)CC1 9.55%
CC1CCCN(S(=O)(=O)c2ccc3c(c2)C(C)(C)C(=O)N3C)C1 (stereo unspecified) 20%
Cc1ccc(NC(=S)NCc2ccc3[nH]c4c(c3c2)CCCC4)cc1 4.39%
Cc1ccc2c(c1)N(C(=O)CCC(=O)NCCCN1CCOCC1)CC(C)O2 (stereo unspecified) 7.08%
O=C(CSc1nc2c(c(=O)n1-c1ccccc1)SCC2)N1CCN(c2ccccc2)CC1 5.23%
CCc1ccc(NC(=O)CSc2nnc(Cn3c(=O)sc4ccccc43)n2C)cc1 16.7%
CC1CC(=O)c2c(cc3c(-c4c(O)cc(O)c5c(O)c6c(cc45)OC(C)CC6=O)c(O)cc(O)c3c2O)O1 (stereo unspecified) 6.56%
